From PubChem BioAssay (NCI) come the findings set out here.

The structures appear in SMILES notation. The panel holds about 83,000 compounds, 20% with a hit somewhere; the sample as a whole holds those more often.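 Single-concentration screen, 48 h exposure, 96-well plates. Endpoint: percent growth. Below 10 = active.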 Unmarked numbers belong to inactive results. Active and inactive are the calls of the source.

Holding throughout (experiment): NCI-60 one-dose screen, 48 h (100 = growth as untreated, 0 = no growth, -100 = all killed)
What all share (conditions): 10 µM unless noted

For experiment [1], the system named is HCT-15 colon.
Experiment [2] deals with HT29 colon.
The test system of experiment [3] is SNB-75 CNS.
Experiment [4] relates to SNB-19 CNS.
In experiment [5] the test system is U251 CNS.
In experiment [6] the test system is PC-3 prostate.
Experiment [7] has as its system SK-MEL-5 melanoma.
The subject of experiment [8] is UACC-62 melanoma.
Experiment [9] deals with LOX IMVI melanoma.
Experiment [10] deals with SK-MEL-28 melanoma.
Experiment [11] deals with SK-MEL-2 melanoma.
Experiment [12] has as its system EKVX NSCLC.
The test system of experiment [13] is SN12C renal.
For experiment [14], the system named is UO-31 renal.
For experiment [15], the system named is TK-10 renal.
The test system of experiment [16] is ACHN renal.
For experiment [17], the system named is CAKI-1 renal.
Experiment [18] relates to A498 renal.
Experiment [19] has as its system CCRF-CEM leukemia.
Experiment [20] deals with MOLT-4 leukemia.

For the compound `CCOC(=O)C1C(=O)NC(C(=O)OCC)(C(=O)OCC)C1CC` (stereo not given), the growth in experiment [1] was 92.8%; in experiment [2], 111%; in [3], 107%; in experiment [4], 105%; in experiment [5], 105%; in experiment [6] it was 92.9%. The growth is 101% in [7]; 98.1% in experiment [8]; 95.6% in [9]; 123% in experiment [10]; 110% in experiment [11]; 117% in [12]. Besides, the growth in [13] was 100%; in experiment [14], 89.5%; in experiment [15], 115%; in experiment [16], 104%; in experiment [17], 99.9%; in experiment [18], 104%. In addition, the growth is 109% in experiment [19] and 113% in experiment [20].

Consider `O=C1OC2(c3ccccc31)c1ccccc1-c1ccccc12`, for which the growth in experiment [1] is 71.4%; in [2], 74.6%; in [3], 61.2%; in experiment [4], 83%; in experiment [5] it was 63.6%; in experiment [6] it was 74.4%. The growth in [7] is 78.9%; in experiment [8], 57.4%; in [9], 77.6%; in [10], 74.5%; in experiment [11], 65%; in experiment [12], 87.9%. The growth in experiment [13] is 90.4%; in experiment [14] it was 65.7%; in experiment [15], 82.7%; in experiment [16] it was 101%; in experiment [17], 62.3%; in experiment [18], 69.8%. Further, the growth in experiment [19] was 72.4%; in [20], 82.9%.

As to `O=C(O)CCNS(=O)(=O)c1ccc(-c2ccccc2)cc1`, the growth in experiment [1] was 99.2%; in experiment [2] it was 110%; in experiment [3], 90.6%; in experiment [4] it was 102%; in experiment [5] it was 94.5%; in experiment [6], 89.6%. Besides, the growth in [7] was 97.9%; in experiment [8], 96.7%; in experiment [9], 92.1%; in experiment [10], 94.3%; in experiment [11] it was 0.624% (active); in [12] it was 91.6%. Besides, the growth in experiment [13] was 95%; in [14] it was 92.8%; in experiment [15], 136%; in [16], 97.9%; in [17] it was 104%; in [18], 115%. In addition, the growth in experiment [19] was 111%; in experiment [20], 118%.

As to `COc1ccc(C(=O)COc2cccc(/C=C3\COc4ccc5ccccc5c4C3=O)c2)cc1`, the growth in [1] was 88.6%; in [2] it was 60.8%; in [3], -6.64% (active); in [4], 66.9%; in experiment [5], 68.3%; in [6], 48.2%. Further, the growth in experiment [7] is 67.6%; in experiment [8] it was 74.5%; in experiment [9] it was 57.6%; in experiment [10], 106%; in experiment [11] it was 52.6%; in [12], 45.4%. Moreover, the growth in [13] is 68.6%; in [14], -29.5% (active); in experiment [15] it was 125%; in experiment [16], 143%; in experiment [17] it was 71.9%; in experiment [18], 88.8%. The growth in [19] is 13.3%; in experiment [20] it was 44.4%.

In the case of `O=C(NCCNC(=O)Oc1cccc2ccccc12)Oc1cccc2ccccc12`, the growth is 99.6% in experiment [1]; 108% in [2]; 89.5% in experiment [3]; 94.5% in experiment [4]; 116% in [5]; 78.5% in experiment [6]. In addition, the growth in experiment [7] was 85.9%; in experiment [8], 91.1%; in experiment [9] it was 81.9%; in experiment [10], 128%; in [11], 88.7%; in [12], 92.9%. Besides, the growth is 105% in [13]; 45.4% in experiment [14]; 92.3% in experiment [15]; 85.3% in experiment [16]; 95% in experiment [17]; 89.2% in experiment [18]. The figures for the growth in experiment [19] and in experiment [20] were 65.2% and 80.6%, respectively.

Turning to `O=C1N=C(N2CCOCC2)S/C1=C\c1cn(-c2ccccc2)nc1-c1ccccc1`, the growth in [1] is 89.4%; in experiment [2], 80.5%; in [3], -30.2% (active); in experiment [4] it was 72.1%; in experiment [5] it was 66.1%; in experiment [6], 90.4%. Also, the growth was 66.4% in [7]; 77.8% in experiment [8]; 76% in [9]; 72% in experiment [10]; 81.7% in [11]; 90% in experiment [12]. The growth is 92.4% in experiment [13]; 44.3% in experiment [14]; 57.1% in experiment [15]; 58.9% in experiment [16]; 93.9% in experiment [17]; 48% in experiment [18]. Moreover, the growth in experiment [19] was 92.4%; in experiment [20], 116%.

Consider `Cc1ccc(S(=O)(=O)N2CCN(C(=O)CSc3nc4ccc(C)cc4[nH]3)CC2)cc1`, for which the growth in experiment [1] is 110%; in experiment [2], 117%; in [3], 109%; in [4] it was 100%; in experiment [5] it was 106%; in experiment [6], 88.3%. In addition, the growth in experiment [7] is 116%; in [8], 82.3%; in experiment [9], 101%; in experiment [10], 85.3%; in [11], 5.46% (active); in experiment [12], 97%. Further, the growth in experiment [13] was 107%; in experiment [14] it was 93.3%; in experiment [15], 129%; in [16], 113%; in [17] it was 116%; in [18], 99.7%. Further, the growth is 94.6% in experiment [19] and 74.4% in experiment [20].
